# Laboratory results reported in PubChem BioAssay (EPA / NIEHS).
# The source made the active and inactive calls. The calls were made as follows: active = hit-call score of the fitted dose curve at least 0.9, where 1 is the maximum; inactive = score below 0.9.
# Legend:
# [1] = APR_HepG2_NuclearSize_72hr: Apredica 72-hour HepG2 Assay for Nuclear Size (AID 2282925); details: high-content imaging, actives raise or lower the signal
# In short: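 HepG2; cpd 0.39–200 uM, 10 conc, duplicate; 72 h; DMSO 0.5% v/v; fix 3.7% formaldehyde 30 min RT; Triton permeabilization; Hoechst 2 ug/mL; HCS imaging 20x; nuclear diameter; gain/loss fit vs DMSO.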
# [2] = ATG_CRE_CIS: Attagene CIS-FACTORIAL HepG2 Assay for human cAMP Responsive Element (CRE) binding protein 3 (AID 2282926); details: HepG2 CRE cis-reporter, Attagene multiplexed mRNA; actives raise or lower the signal
# In short: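 HepG2 cells transiently transfected with a multiplexed reporter library (CRE-driven unit among them) were dosed for 24 h. Reporter mRNA was quantified by RT-PCR, fluorescent labelling, HpaI digestion and capillary electrophoresis, with bidirectional fitting against DMSO baseline.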
# [3] = target: CCAAT/enhancer-binding protein beta (Homo sapiens) (UniProt P17676); assay: ATG_C_EBP_CIS: Attagene CIS-FACTORIAL HepG2 Assay for human CCAAT/Enhancer Binding Protein (C/EBP) beta (AID 2282927); details: HepG2 Attagene cis-factorial transcription factor reporter; actives raise or lower the signal
# In short: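 Changes in reporter mRNA, rather than exogenous chimeric receptor activity, reflect native C/EBP signalling in transfected HepG2 cells dosed for 24 h; transcripts are detected by RT-PCR and capillary electrophoresis.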
# [4] = ATG_CMV_CIS: Attagene CIS-FACTORIAL HepG2 Assay for human CMV (Internal Marker) (AID 2282928); details: HepG2 CMV promoter reporter, transcription factor profiling; actives raise or lower the signal;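 also: endpoint acts as a background internal control marker rather than a target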
# In short: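 Cell system: HepG2, transiently transfected multiple reporter units under cis promoters. Exposure: 24 h. Detection: RT-PCR, FAM labeling, HpaI digestion, capillary electrophoresis. Analysis: bidirectional, DMSO baseline.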
# [5] = target: Aryl hydrocarbon receptor (Homo sapiens) (UniProt P35869); assay: ATG_Ahr_CIS: Attagene CIS-FACTORIAL HepG2 Assay for human Aryl Hydrocarbon Receptor (Ahr) (AID 2282930); details: HepG2 AhR cis-factorial reporter transcription; actives raise or lower the signal
# In short: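 HepG2, transient MRTU (cis) transfection, 24 h exposure. RNA → cDNA → PCR → 6-FAM primer extension → HpaI 2 h 37 C → CE. Fit: bidirectional, DMSO baseline.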
# [6] = ATG_AP_2_CIS: Attagene CIS-FACTORIAL HepG2 Assay for human Activator Protein 2 (AP-2) (AID 2282932); details: HepG2 AP-2 cis-reporter, Attagene transcription factor profiling; actives raise or lower the signal
# In short: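 Step one: transient transfection of HepG2 with reporter transcription units. Step two: 24 h chemical exposure. Step three: RNA extraction, RT-PCR, labelled fragment analysis by capillary electrophoresis; DMSO serves as baseline.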
# [7] = ATG_BRE_CIS: Attagene CIS-FACTORIAL HepG2 Assay for human Bone Morphogenetic Protein (BMP) Response Element (BRE) (AID 2282933); details: HepG2 BMP response element reporter, Attagene transcription factor profiling; actives raise or lower the signal
# In short: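 HepG2 cells transiently transfected with CIS reporter units (endogenous TF activity, BMP response element), dosed 24 h. Reporter mRNA quantified by RT-PCR, fluorescent labelling and capillary electrophoresis; bidirectional fit vs DMSO baseline.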
# [8] = target: Retinoic acid receptor alpha (Homo sapiens) (UniProt P10276); assay: ATG_DR5_RAR_CIS: Attagene CIS-FACTORIAL HepG2 Assay for human Retinoic Acid Receptor Alpha (RARE), DR5 submotif (AID 2282934); details: HepG2 Attagene cis-factorial RARE DR5 reporter, mRNA; actives raise or lower the signal
# In short: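 HepG2, transient cis-reporter transfection, 24 h exposure. mRNA readout: RT-PCR, FAM label, HpaI cut, capillary electrophoresis. DMSO baseline, gain/loss fitting.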
# [9] = ATG_E_Box_CIS: Attagene CIS-FACTORIAL HepG2 Assay for human Enhancer Box (E-box) (AID 2282936); details: HepG2 E-box cis-reporter transcription, actives raise or lower the signal
# In short: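 DMSO served as negative control and baseline for bidirectional fitting. Human hepatoma HepG2 cells, transiently transfected with cis-reporter constructs, were dosed 24 h; reporter mRNA read by RT-PCR and capillary electrophoresis.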
# [10] = ATG_M_61_CIS: Attagene CIS-FACTORIAL HepG2 Assay for M61 Transcription Factor (Internal Marker) (AID 2282937); details: HepG2 Attagene CIS-FACTORIAL M61 internal marker reporter; actives raise or lower the signal
# In short: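 Background-control endpoint: HepG2 cells with cis-regulated reporter constructs, 24 h exposure, reporter mRNA detected via fluorescent primer extension and capillary electrophoresis; values from bidirectional fitting with DMSO baseline.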
# [11] = ATG_EGR_CIS: Attagene CIS-FACTORIAL HepG2 Assay for human Early Growth Response 1 (EGR1) (AID 2282938); details: HepG2 Attagene CIS-FACTORIAL EGR reporter mRNA; actives raise or lower the signal
# In short: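 Endpoint derived by bidirectional fitting versus DMSO vehicle. Method: cis-promoter reporter units transfected into HepG2, 24 h dosing, RNA isolation, RT-PCR with 6-FAM primer extension and HpaI digestion, then capillary electrophoresis fluorescence detection.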
# [12] = ATG_M_19_CIS: Attagene CIS-FACTORIAL HepG2 Assay for M19 Transcription Factor (Internal Marker) (AID 2282939); details: HepG2 Attagene CIS-FACTORIAL M19 internal marker reporter; actives raise or lower the signal
# In short: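 HepG2 cells transiently transfected with cis-regulated multiplexed reporter units, dosed 24 h. Reporter mRNA quantified by RT-PCR and capillary electrophoresis; internal background marker fitted bidirectionally versus DMSO.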
# [13] = ATG_ERE_CIS: Attagene CIS-FACTORIAL HepG2 Assay for Estrogen Response Element (ERE) (AID 2282940); details: HepG2 ERE cis-reporter, Attagene RNA transcript; actives raise or lower the signal
# In short: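 HepG2 cells transiently transfected with multiplexed cis-element reporter units, measuring endogenous transcription factor activity; ERE reporter mRNA quantified after 24 h exposure by RT-PCR, fluorescent labelling, HpaI digestion and capillary electrophoresis. Bidirectional change versus DMSO.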
# [14] = target: Hepatocyte nuclear factor 3-beta (Homo sapiens) (UniProt Q9Y261); assay: ATG_FoxA2_CIS: Attagene CIS-FACTORIAL HepG2 Assay for human Forkhead box A2 (FOXA2) (AID 2282942); details: HepG2 cis-reporter transcription factor activity, 24 h; actives raise or lower the signal
# In short: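 Measured: reporter mRNA induction or loss in HepG2 transiently carrying multiple cis-regulated reporter units, 24 h after dosing. Quantified by RT-PCR plus capillary electrophoresis, normalised to DMSO.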
# [15] = ATG_FoxO_CIS: Attagene CIS-FACTORIAL HepG2 Assay for human Forkhead box O (FoxO) (AID 2282943); details: HepG2 Attagene cis-reporter, FoxO element, mRNA; actives raise or lower the signal
# In short: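 Human hepatoma HepG2 cells carry transiently introduced reporter transcription units controlled by cis promoter elements. Chemical treatment lasted 24 h, and mRNA signal was compared with DMSO.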
# [16] = ATG_GATA_CIS: Attagene CIS-FACTORIAL HepG2 Assay for human GATA Binding Protein (AID 2282944); details: HepG2 GATA cis-element reporter, Attagene multiplex mRNA; actives raise or lower the signal
# In short: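 HepG2 cells transiently transfected with multiplexed cis-element reporter units measure endogenous GATA activity; after 24 h compound exposure, reporter mRNA quantified by RT-PCR and capillary electrophoresis. Changes fitted in both directions vs DMSO.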
# [17] = ATG_AP_1_CIS: Attagene CIS-FACTORIAL HepG2 Assay for human Activator Protein 1 (AP-1) (AID 2282931); details: HepG2 Attagene cis-factorial AP-1 reporter mRNA; actives raise or lower the signal
# In short: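 Cis-regulated reporter units transiently expressed in HepG2 report endogenous transcription-factor activity. Signal: reporter mRNA at 24 h, via RT-PCR and fluorescent capillary electrophoresis. Endpoint derived by bidirectional fitting, DMSO as negative control.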
# [18] = target: Transcription factor E2F1 (Homo sapiens) (UniProt Q01094); assay: ATG_E2F_CIS: Attagene CIS-FACTORIAL HepG2 Assay for human E2F Transcription Factor 1 (AID 2282935); details: HepG2 Attagene cis-reporter, E2F reporter RNA transcripts; actives raise or lower the signal
# In short: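 Total RNA from 24 h-treated, reporter-transfected HepG2 cells undergoes DNase I treatment, oligo(dT) reverse transcription, PCR and 6-FAM primer extension before capillary electrophoresis.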
# [19] = ATG_Ets_CIS: Attagene CIS-FACTORIAL HepG2 Assay for human Erythroblast Transformation Specific (ETS) (AID 2282941); details: HepG2 ETS cis-reporter transcription, actives raise or lower the signal
# In short: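 After transient cis-reporter transfection, HepG2 cells receive test chemical for 24 h. Reporter mRNA levels, measured by RT-PCR and capillary electrophoresis fluorescence, are analysed bidirectionally relative to the DMSO baseline.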
# CCAAT/enhancer-binding protein beta (Homo sapiens), sequence (P17676 whole entry, looked up): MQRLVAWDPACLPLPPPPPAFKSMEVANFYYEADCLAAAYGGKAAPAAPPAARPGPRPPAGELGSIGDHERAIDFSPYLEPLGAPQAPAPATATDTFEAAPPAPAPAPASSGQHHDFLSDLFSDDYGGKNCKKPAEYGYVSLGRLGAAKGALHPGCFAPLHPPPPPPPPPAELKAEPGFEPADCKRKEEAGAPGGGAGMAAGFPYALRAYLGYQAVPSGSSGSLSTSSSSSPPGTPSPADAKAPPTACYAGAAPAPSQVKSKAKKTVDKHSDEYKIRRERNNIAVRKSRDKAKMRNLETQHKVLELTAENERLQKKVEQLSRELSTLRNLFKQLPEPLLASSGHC
# Retinoic acid receptor alpha (Homo sapiens), sequence (P10276 whole entry, looked up): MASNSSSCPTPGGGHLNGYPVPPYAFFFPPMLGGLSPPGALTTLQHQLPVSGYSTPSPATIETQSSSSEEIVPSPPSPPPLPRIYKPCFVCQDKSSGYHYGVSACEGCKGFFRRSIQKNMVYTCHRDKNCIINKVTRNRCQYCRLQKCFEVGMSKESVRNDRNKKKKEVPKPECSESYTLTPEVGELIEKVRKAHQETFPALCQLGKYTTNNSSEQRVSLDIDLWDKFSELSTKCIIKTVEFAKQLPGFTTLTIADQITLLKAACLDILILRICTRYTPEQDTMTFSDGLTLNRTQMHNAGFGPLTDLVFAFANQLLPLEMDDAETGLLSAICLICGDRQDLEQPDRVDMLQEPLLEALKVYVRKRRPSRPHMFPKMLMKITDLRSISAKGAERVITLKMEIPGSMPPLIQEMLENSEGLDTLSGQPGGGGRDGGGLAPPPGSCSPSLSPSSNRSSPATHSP
# Aryl hydrocarbon receptor (Homo sapiens), sequence (P35869 whole entry, looked up): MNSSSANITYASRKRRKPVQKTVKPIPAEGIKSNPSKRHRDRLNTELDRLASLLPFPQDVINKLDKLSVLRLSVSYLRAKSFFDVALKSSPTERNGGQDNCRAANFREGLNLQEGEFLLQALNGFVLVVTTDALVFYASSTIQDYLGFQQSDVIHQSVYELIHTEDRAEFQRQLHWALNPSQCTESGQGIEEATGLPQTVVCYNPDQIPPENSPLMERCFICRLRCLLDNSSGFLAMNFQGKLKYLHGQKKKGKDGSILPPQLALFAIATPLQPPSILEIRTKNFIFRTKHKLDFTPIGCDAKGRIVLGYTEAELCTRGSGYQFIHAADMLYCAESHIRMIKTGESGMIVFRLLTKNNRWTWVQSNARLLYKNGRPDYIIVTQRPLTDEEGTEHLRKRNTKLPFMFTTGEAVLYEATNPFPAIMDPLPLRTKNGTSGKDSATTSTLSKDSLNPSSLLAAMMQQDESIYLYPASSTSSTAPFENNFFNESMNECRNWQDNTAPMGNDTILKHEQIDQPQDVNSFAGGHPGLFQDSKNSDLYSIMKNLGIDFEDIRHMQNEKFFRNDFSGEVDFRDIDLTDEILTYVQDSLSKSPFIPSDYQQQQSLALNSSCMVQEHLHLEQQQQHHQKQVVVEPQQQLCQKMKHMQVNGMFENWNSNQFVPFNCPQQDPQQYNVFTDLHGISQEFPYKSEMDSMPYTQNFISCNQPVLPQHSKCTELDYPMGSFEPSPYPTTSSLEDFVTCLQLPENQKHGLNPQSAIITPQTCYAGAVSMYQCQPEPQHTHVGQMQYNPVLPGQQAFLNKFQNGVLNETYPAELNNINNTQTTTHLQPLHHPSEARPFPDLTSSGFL
# Hepatocyte nuclear factor 3-beta (Homo sapiens), sequence (Q9Y261 whole entry, looked up): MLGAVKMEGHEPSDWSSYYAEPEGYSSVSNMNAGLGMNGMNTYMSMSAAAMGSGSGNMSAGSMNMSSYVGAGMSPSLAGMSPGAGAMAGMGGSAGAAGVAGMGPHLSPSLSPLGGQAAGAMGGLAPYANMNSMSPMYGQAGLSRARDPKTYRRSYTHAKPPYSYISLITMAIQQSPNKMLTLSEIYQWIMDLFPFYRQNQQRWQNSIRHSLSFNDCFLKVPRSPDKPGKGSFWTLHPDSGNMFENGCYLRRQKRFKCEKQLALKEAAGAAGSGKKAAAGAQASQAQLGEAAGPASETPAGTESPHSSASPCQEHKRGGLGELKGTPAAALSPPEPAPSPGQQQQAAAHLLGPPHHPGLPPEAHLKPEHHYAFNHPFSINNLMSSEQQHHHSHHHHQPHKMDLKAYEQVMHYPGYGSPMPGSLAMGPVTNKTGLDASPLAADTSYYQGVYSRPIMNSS
# Transcription factor E2F1 (Homo sapiens), sequence (Q01094 whole entry, looked up): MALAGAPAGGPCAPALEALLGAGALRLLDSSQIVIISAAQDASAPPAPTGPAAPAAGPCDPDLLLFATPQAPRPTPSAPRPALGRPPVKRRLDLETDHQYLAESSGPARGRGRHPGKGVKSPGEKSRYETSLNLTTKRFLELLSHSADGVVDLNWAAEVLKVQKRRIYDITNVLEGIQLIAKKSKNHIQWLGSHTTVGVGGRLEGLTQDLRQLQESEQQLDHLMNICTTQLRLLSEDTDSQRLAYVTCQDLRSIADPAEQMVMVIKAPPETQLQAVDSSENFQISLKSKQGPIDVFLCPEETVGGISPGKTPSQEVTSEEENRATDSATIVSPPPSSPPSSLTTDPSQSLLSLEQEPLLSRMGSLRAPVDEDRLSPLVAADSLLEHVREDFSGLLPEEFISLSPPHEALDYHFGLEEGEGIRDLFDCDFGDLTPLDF
compound,measurement,setting,value
COC(=O)c1ccccc1S(=O)(=O)NC(=O)N(C)c1nc(C)nc(OC)n1,outcome,[1],inactive
same,outcome,[2],inactive
same,outcome,[3],inactive
same,outcome,[4],inactive
same,outcome,[5],inactive
same,outcome,[6],inactive
same,outcome,[7],inactive
same,outcome,[8],inactive
same,outcome,[9],inactive
same,outcome,[10],inactive
same,outcome,[11],inactive
same,outcome,[12],inactive
same,outcome,[13],inactive
same,outcome,[14],inactive
same,outcome,[15],inactive
same,outcome,[16],inactive
CNC(=O)Oc1ccccc1OC(C)C,outcome,[1],inactive
same,outcome,[2],inactive
same,outcome,[3],inactive
same,outcome,[4],inactive
same,outcome,[5],inactive
same,outcome,[6],inactive
same,outcome,[7],inactive
same,outcome,[8],inactive
same,outcome,[9],inactive
same,outcome,[10],inactive
same,outcome,[11],inactive
same,outcome,[12],inactive
same,outcome,[13],inactive
same,outcome,[14],inactive
same,outcome,[15],inactive
same,outcome,[16],inactive
O=[N+]([O-])/N=C1\NCCN1Cc1ccc(Cl)nc1,outcome,[1],inactive
same,outcome,[2],inactive
same,outcome,[3],inactive
same,outcome,[4],inactive
same,outcome,[17],inactive
same,outcome,[6],inactive
same,outcome,[7],inactive
same,outcome,[8],inactive
same,outcome,[18],inactive
same,outcome,[9],inactive
same,outcome,[10],inactive
same,outcome,[11],inactive
same,outcome,[12],inactive
same,outcome,[13],inactive
same,outcome,[19],inactive
same,outcome,[14],inactive
same,outcome,[15],inactive
same,outcome,[16],inactive
COc1nn(CSP(=S)(OC)OC)c(=O)s1,outcome,[1],inactive
same,outcome,[2],inactive
same,outcome,[3],inactive
same,outcome,[4],inactive
same,outcome,[5],inactive
same,outcome,[6],inactive
same,outcome,[7],inactive
same,outcome,[8],inactive
same,outcome,[18],inactive
same,outcome,[9],inactive
same,outcome,[10],inactive
same,outcome,[11],inactive
same,outcome,[12],inactive
same,AC50,[13],24.8 µM (active)
same,outcome,[19],inactive
same,outcome,[14],inactive
same,outcome,[15],inactive
same,outcome,[16],inactive
Cc1[nH]c(=O)n(C(C)(C)C)c(=O)c1Cl,outcome,[1],inactive
same,AC50,[2],30.3 µM (active)
same,AC50,[3],31.3 µM (active)
same,outcome,[4],inactive
same,outcome,[5],inactive
same,outcome,[17],inactive
same,outcome,[6],inactive
same,AC50,[7],50.5 µM (active)
same,outcome,[8],inactive
same,outcome,[9],inactive
same,outcome,[10],inactive
same,outcome,[11],inactive
same,outcome,[12],inactive
same,outcome,[13],inactive
same,outcome,[19],inactive
same,outcome,[14],inactive
same,outcome,[15],inactive
same,outcome,[16],inactive
CN1CSC(=S)N(C)C1,outcome,[1],inactive
same,AC50,[2],50 µM (active)
same,outcome,[3],inactive
same,outcome,[4],inactive
same,outcome,[5],inactive
same,outcome,[17],inactive
same,outcome,[6],inactive
same,AC50,[7],15.4 µM (active)
same,outcome,[8],inactive
same,outcome,[9],inactive
same,outcome,[10],inactive
same,outcome,[11],inactive
same,outcome,[12],inactive
same,outcome,[13],inactive
same,outcome,[19],inactive
same,outcome,[14],inactive
same,outcome,[15],inactive
same,outcome,[16],inactive
CCC(C)(C)C(=O)OC1=C(c2ccc(Cl)cc2Cl)C(=O)OC12CCCCC2,outcome,[1],inactive
same,outcome,[2],inactive
same,outcome,[3],inactive
same,outcome,[4],inactive
same,outcome,[5],inactive
same,outcome,[17],inactive
same,outcome,[6],inactive
same,outcome,[7],inactive
same,outcome,[8],inactive
same,outcome,[9],inactive
same,outcome,[10],inactive
same,outcome,[11],inactive
same,outcome,[12],inactive
same,outcome,[13],inactive
same,outcome,[14],inactive
same,outcome,[15],inactive
same,outcome,[16],inactive
COP(=O)(OC)OC=C(Cl)Cl,outcome,[1],inactive
same,outcome,[2],inactive
same,outcome,[3],inactive
same,AC50,[4],18.4 µM (active)
same,outcome,[5],inactive
same,AC50,[6],50 µM (active)
same,outcome,[7],inactive
same,outcome,[9],inactive
same,outcome,[10],inactive
same,AC50,[11],14.4 µM (active)
same,outcome,[12],inactive
same,outcome,[13],inactive
same,outcome,[19],inactive
same,outcome,[14],inactive
same,outcome,[15],inactive
same,outcome,[16],inactive
